MazEF act: activators of E. coli MazEF toxin-antitoxin RNase, primary screen, biochemical, fluorescence, uHTS; Endoribonuclease toxin MazF (Escherichia coli (strain K12)), P0AE70; FAM/BHQ RNA-DNA oligo cleavage fluorescence, 5 h; activation, % at 20 µM; 0.32% of 350,000 active; in the data active means activation above about 50%
Anthrax LF prot: Bacillus anthracis LF protease inhibitors, primary screen, biochemical, multiplex microsphere, MLPCN library. multiplex microsphere protease cleavage assay. inhibition, % at 10 µM. 0.12% of 360,000 active. AID 588501, 2011; further: plate controls were buffer without enzyme for full effect and enzyme alone for no effect
Autofluor counter: flagged as autofluorescent in microsphere protease counterscreen; AID 624483; compound autofluorescence counterscreen, microsphere flow cytometry; active compounds read high; 3.1% of 360,000 active; fluorescence intensity (test concentration not listed); in the data active means fluorescence intensity above about 16000; inconclusive means no clear call, values can overlap the other calls
BoNT F protease: BoNT/F light chain protease inhibitors, primary screen, biochemical, flow cytometry, MLPCN library; Botulinum neurotoxin type F light chain protease (Clostridium botulinum); Multiplex microsphere protease cleavage assay; inhibition, % at 10 µM; 0.22% of 360,000 active; AID 588497, 2011; in the data active means inhibition above about 35%, passing the limit was not always enough; inconclusive means no clear call, values can overlap the other calls; further: plate controls were buffer without enzyme for full effect and enzyme alone for no effect
BoNT-A LC inh2: BoNT/A light chain protease inhibitors, primary screen, biochemical, flow cytometry, MLPCN library; Botulinum neurotoxin type A light chain protease (Clostridium botulinum A str. ATCC 3502); 0.17% of 360,000 active; inhibition, % at 10 µM; multiplex microsphere protease substrate cleavage; further: plate controls were buffer without enzyme for full effect and enzyme alone for no effect
BoNTA LC inh 1: BoNT/A light chain protease inhibitors, confirmation, biochemical, flow cytometry, cherry pick 1; shares compounds with BoNT F protease; multiplex microsphere protease assay; inhibition, % at 10 µM; 3% of 720 active; in the data active means inhibition above about 32%
BoNTF LC inh 1: BoNT/F light chain protease inhibitors, confirmation, biochemical, flow cytometry, cherry pick 1 | shares compounds with BoNT F protease | multiplex microsphere protease cleavage assay | inhibition, % at 10 µM | 720 tested, under 10 active | AID 602140, 2011; call rule not given here
Anthrax LF CP1: Bacillus anthracis LF protease inhibitors, confirmation, biochemical, multiplex microsphere, cherry pick 1; AID 602142, 2011; shares compounds with BoNT F protease; inhibition, % at 10 µM; multiplex microsphere protease cleavage assay; 720 tested, under 10 active; call rule not given here
* = called active by the depositor; i = inactive; ? = inconclusive; nt = no result shown. Most compounds without a hit are left out; they make up all but 3.6% or so of the library. Unless noted, no stated cut-off is given here; in the data, active means inhibition above about 30%; inconclusive means no clear call, values can overlap the other calls; inactive means below that.

SMILES	MazEF act	Anthrax LF prot	Autofluor counter	BoNT F protease	BoNT-A LC inh2	BoNTA LC inh 1	BoNTF LC inh 1	Anthrax LF CP1
O=C(Cc1ccccc1)NCCn1ccc2ccccc21	-7	8	6292	6	9	nt	nt	nt
CCn1ccnc1CN1CCN(CC=C(C)C)C(CCO)C1 (centres undefined)	-22	-1	2683	48*	4	0	-4	-1
CCN1C(=O)CSC1=Nc1ccc(C(=O)OC)cc1	-1	-1	3514	-2	0	nt	nt	nt
CCCOc1ccc(F)cc1-c1cc(C(=O)Nc2ccccc2)[nH]n1	nt	-1	3804	-1	0	nt	nt	nt
COc1cc(CCC(=O)O)on1	-1	4	3555	62*	3	0	-4	-2
Cc1cccc(N(CC(=O)N2CCCCCC2)S(C)(=O)=O)c1C	6	-24	3213	36*	-2	0	2	6
Cc1nc(C)n(CCNC(=O)c2ccco2)n1	2	nt	nt	nt	nt	nt	nt	nt
COc1ccc(/C=C(\C#N)C(=O)NCC2CCCO2)cc1OC (centres undefined)	-2	-4	9029	9	2	nt	nt	nt
COc1ccccc1OCc1nnc(SCC(=O)N2CCCC2)o1	1	2	3915	13	2	nt	nt	nt
Cc1ccc(NC(=O)CCCCCC2NC(=O)NC2C)cc1 (centres undefined)	-1	0	3319	71*	10	5	0	-8
COc1ccc(C(=O)Nc2nc(-c3ccc([N+](=O)[O-])cc3)c(-c3ccc(OC)cc3)s2)cc1	24	33*	7771	22	38*	14	9	12
CCC(C)(C)n1nnnc1C(c1cc2ccc(OC)cc2[nH]c1=O)N1CCCCC1 (centres undefined)	-9	-6	10987	3	2	-2	0	-5
CCOC(=O)CSc1nc2c(sc(=S)n2-c2ccccc2OC)c(=O)n1-c1ccccc1OC	-3	-9	3212	-1	-3	nt	nt	nt
Cc1onc(-c2ccccc2)c1C(=O)N1CCCN2C(=O)c3ccccc3C21 (centres undefined)	0	-3	5529	1	0	1	-1	2
CCn1c(CSc2nc3ccccc3s2)nnc1SCC(=O)c1ccc2c(c1)OCCO2	-2	-5	4130	-9	1	nt	nt	nt
Cc1ccc(C)c(Nc2nc(-c3ccncc3)nc3ccccc23)c1	19	-2	3520	42*	0	-2	0	-3
COc1ccc(NS(=O)(=O)c2cccc(C(=O)Nc3ccccc3C(=O)O)c2)cc1	-6	3	4460	?	-1	-1	-2	4
COCc1cc(CN2CCCC(C(=O)c3cccc(C(F)(F)F)c3)C2)ccc1OC (centres undefined)	-3	-2	3106	43*	4	-2	0	-3
COc1ccc(CNC(=O)CSc2nnc(NC(=O)C3CC3)s2)cc1	8	-2	3716	35*	0	0	0	0
Cc1ccc(NS(=O)(=O)c2ccc(Cl)c(C(=O)Nc3cccc(C(=O)O)c3)c2)cc1	4	-4	4199	?	-3	-1	-3	-2
CCCCn1nnnc1C(c1cc2ccccc2o1)N1CCN(c2ccncc2)CC1 (centres undefined)	nt	-4	4663	0	0	nt	nt	nt
CCCOc1ccc(NC(=O)CC2C(=O)N(CC)C(=S)N2Cc2cccs2)cc1 (centres undefined)	2	-4	21389*	-8	-4	nt	nt	nt
COc1cc(C(=O)N2CCC(NC(=O)C(Cc3ccc(C(C)C)cc3)NC(C)=O)CC2)cc(OC)c1OC (centres undefined)	5	-2	4399	-24	0	nt	nt	nt
COC(=O)C1CCN(C(=O)CN(C)Cc2ccc(C(C)(C)C)cc2)CC1	7	3	3751	36*	0	2	2	5
COc1ccc([C@@H]2C[C@H]3[C@@H](CN2S(=O)(=O)c2ccccc2)C(=O)C[C@@H](c2ccc(C)cc2)N3S(=O)(=O)c2ccc(C)cc2)cc1	-12	-5	3046	-2	0	nt	nt	nt
SMILES	MazEF act	Anthrax LF prot	Autofluor counter	BoNT F protease	BoNT-A LC inh2	BoNTA LC inh 1	BoNTF LC inh 1	Anthrax LF CP1
CC1CCCCC1NC(=O)COC(=O)c1ccc2c(c1)OCCO2 (centres undefined)	5	0	4087	-1	0	nt	nt	nt
O=C(Cc1ccc(Cl)cc1)NC1CCCCCC1	-1	12	3892	40*	-3	0	-4	-3
CCOc1ccccc1NC(=O)c1ccc(S(=O)(=O)N(C)C)cc1	2	39*	?	4	0	0	-4	-1
Cc1ccc(N(CC(=O)N2CCCCCC2)S(=O)(=O)c2ccccc2)cc1	-7	-1	2958	-16	-3	nt	nt	nt
Clc1ccc(-c2ncc3ccccn23)cc1	-1	22	5802	3	51*	0	-1	1
Cc1cc(C)c2cc(C(c3nnnn3C3CCCC3)N3CCOCC3)c(=O)[nH]c2c1 (centres undefined)	12	-7	9576	8	1	1	-4	2
O=C(Nc1ccccc1C(=O)O)c1cc(S(=O)(=O)Nc2ccccc2)ccc1Cl	-3	-6	4097	?	3	0	-5	1
CC(Sc1nccn1C)C(=O)Nc1ccc(C(N)=O)cc1 (centres undefined)	4	2	?	39*	22	0	-5	-1
O=S(=O)(c1ccc(Cl)cc1)N1CCN(c2ccccn2)CC1	2	-6	3973	48*	-3	1	-4	-6
COc1ccc(C2=NOC(C(=O)NCc3ccccn3)C2)cc1 (centres undefined)	6	5	3906	72*	3	-1	-4	-2
Nc1ccc2oc(C3CCCCC3)nc2c1	-12	-4	3708	-3	-1	nt	nt	nt
N#CCCn1cc(C(N)=O)c(-c2ccc3ccccc3c2)n1	2	19	3976	-28	1	nt	nt	nt
COc1cccc(OC)c1C(=O)N1CCNCC1	0	8	3975	-28	2	nt	nt	nt
